Measurements as given in PubChem BioAssay (EPA / NIEHS).
Active and inactive are the calls of the source. Rule for the calls: active = hit-call score of the fitted dose curve at least 0.9, where 1 is the maximum; inactive = score below 0.9.

Tests used:
[1] = read-out: Vascular cell adhesion molecule 1 (VCAM1), VCAM1 (gene 7412); test: BSK_4H_VCAM1: BioMAP Diversity Plus: 4H Assay for Vascular cell adhesion molecule 1 (VCAM1) Biomarker Activity (AID 2283033); settings: primary human endothelial cells (HUVEC); actives raise or lower the signal
How it was run: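 Primary human umbilical vein endothelial cells, 4H stimulation system, treated for 24 h; cell-surface VCAM-1 quantified by ELISA. Bidirectional fitting against DMSO; cytotoxicity tracked by SRB total-protein staining in parallel cultures.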

[2] = read-out: Interferon-gamma inducible Protein 10 (IP10), CXCL10 (gene 3627); test: BSK_BE3C_IP10: BioMAP Diversity Plus: BE3C Assay for Interferon-gamma inducible Protein 10 (IP10) Biomarker Activity (AID 2283034); settings: primary human bronchial epithelial cells; actives raise or lower the signal
How it was run: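 Primary human bronchial epithelial cells, with IP-10 measured by ELISA 24 hours after chemical dosing. Bidirectional fit against DMSO; cytotoxicity checked by SRB total protein staining in parallel cultures.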

[3] = read-out: Monokine induced gamma interferon (MIG), CXCL9 (gene 4283); test: BSK_BE3C_MIG: BioMAP Diversity Plus: BE3C Assay for Monokine induced gamma interferon (MIG) Biomarker Activity (AID 2283035); settings: primary human bronchial epithelial cells; actives raise or lower the signal
How it was run: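 ELISA read-out of MIG in human lung bronchial epithelial primary cultures, 24 h post-dosing. Bidirectional curve fit vs DMSO baseline.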

[4] = read-out: Transforming growth factor beta 1 (TGFb1), TGFB1 (gene 7040); test: BSK_BE3C_TGFb1: BioMAP Diversity Plus: BE3C Assay for Transforming growth factor beta 1 (TGFb1) Biomarker Activity (AID 2283036); settings: primary human bronchial epithelial cells; actives raise or lower the signal
How it was run: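 Primary human bronchial epithelial cells dosed with chemical; TGF-b1 measured by ELISA 24 h after dosing. Bidirectional curve fitting against DMSO negative control; SRB total-protein staining in parallel cultures gauged cytotoxicity.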

[5] = read-out: Plasminogen activator inhibitor-1 (PAI1), SERPINE1 (gene 5054); test: BSK_BE3C_PAI1: BioMAP Diversity Plus: BE3C Assay for Plasminogen activator inhibitor-1 (PAI1) Biomarker Activity (AID 2283037); settings: primary human bronchial epithelial cells; actives raise or lower the signal
How it was run: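 Primary human bronchial epithelial cells (BE3C system) exposed 24 h; PAI-1 quantified by ELISA. Parallel sulforhodamine B staining of total protein flags cytotoxicity. Bidirectional fit versus DMSO.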

[6] = read-out: urokinase plasminogen activator (uPA), PLAU (gene 5328); test: BSK_BE3C_uPA: BioMAP Diversity Plus: BE3C Assay for urokinase plasminogen activator (uPA) Biomarker Activity (AID 2283038); settings: primary human bronchial epithelial cells; actives raise or lower the signal
How it was run: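 Using confluent primary human lung bronchial epithelial cultures, we dosed chemicals, waited 24 h, then ran a uPA ELISA, fitting bidirectionally against DMSO.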

[7] = read-out: Urokinase-type plasminogen activator receptor (uPAR), PLAUR (gene 5329); test: BSK_BE3C_uPAR: BioMAP Diversity Plus: BE3C Assay for Urokinase-type plasminogen activator receptor (uPAR) Biomarker Activity (AID 2283039); settings: primary human bronchial epithelial cells; actives raise or lower the signal
How it was run: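 Primary human bronchial epithelial cells dosed for 24 h; uPAR quantified by ELISA with bidirectional fitting against DMSO. Overt cytotoxicity assessed in parallel cultures by SRB total-protein staining (0.1% SRB, 560 nm).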

[8] = read-out: Interleukin-6 (IL6), IL6 (gene 3569); test: BSK_CASM3C_IL6: BioMAP Diversity Plus: CASM3C Assay for Interleukin-6 (IL6) Biomarker Activity for (AID 2283040); settings: primary human coronary artery smooth muscle cells; actives raise or lower the signal
[9] = read-out: Tissue plasminogen activator (tPA), PLAT (gene 5327); test: BSK_BE3C_tPA: BioMAP Diversity Plus: BE3C Assay for Tissue plasminogen activator (tPA) Biomarker Activity (AID 2283041); settings: primary human bronchial epithelial cells; actives raise or lower the signal
How it was run: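 Primary human bronchial epithelial cells in the BE3C system, exposed to compound for 24 h. tPA was quantified by ELISA; DMSO served as baseline, with gain or loss of signal fitted. Cytotoxicity checked in parallel cultures by SRB total-protein staining.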

[10] = read-out: Interleukin-8 (IL8), CXCL8 (gene 3576); test: BSK_CASM3C_IL8: BioMAP Diversity Plus: CASM3C Assay for Interleukin-8 (IL8) Biomarker Activity (AID 2283042); settings: primary human coronary artery smooth muscle cells; actives raise or lower the signal;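 note: IL-8 protein level quantified by ELISA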

Measured: AC50

Cc1c2ccccc2c(C)c2c1ccc1ccccc12
active: [1] 20 µM | [4] 6.06 µM | [5] 29 µM | [8] 20 µM
inactive: all other assays above

CN1C(=O)N(c2ccccc2Br)Cc2cnc(Nc3ccc4c(c3)OCC(CO)O4)nc21 (configuration not stated)
active: [1] 15.2 µM | [2] 19.3 µM | [3] 34.7 µM | [4] 20 µM | [5] 1.63 µM | [6] 5.91 µM | [7] 1.23 µM | [8] 20 µM | [9] 4.46 µM | [10] 14.3 µM

CCCCCCCCOc1ccc(C(=O)c2ccccc2)c(O)c1
inactive: all assays above

NC(=O)c1nc(-c2cccc(-c3cc(F)ccc3OCC(F)(F)C(F)(F)F)c2)n[nH]1
inactive: [8] | [10]
active: [1] 38.2 µM | [2] 35.9 µM | [3] 37.5 µM | [4] 33 µM | [5] 35.1 µM | [6] 37.7 µM | [7] 35.3 µM | [9] 27.5 µM

Cc1ccc2oc(CN(Cc3ccccc3)C(=O)Nc3c(F)cc(F)cc3F)c(-c3ccc(Cl)cc3)c2c1
inactive: all assays above

O=C(Nc1ccc(Cl)cc1)Nc1ccc(Cl)c(Cl)c1
active: [1] 3.48 µM | [2] 2.52 µM | [5] 1.11 µM | [7] 1.1 µM | [8] 12.7 µM | [9] 1.73 µM
inactive: [3] | [4] | [6] | [10]

CCCCOC(=O)CC(CC(=O)OCCCC)(OC(C)=O)C(=O)OCCCC
inactive: all assays above

O=CCCCC=O
active: [1] 31.5 µM | [5] 32.8 µM
inactive: all other assays above

CC(C)(O)c1ccc(CNC(=O)c2cccnc2Oc2ccc3nonc3c2)cc1
active: [8] 20 µM
inactive: all other assays above

CCCOC(=O)c1cc(O)c(O)c(O)c1
active: [1] 2.01 µM
inactive: all other assays above

O=C1CCC(C2CCCCC2)CC1
active: [2] 29.6 µM
inactive: all other assays above

CCCCCCCCCCCC[N+](C)(C)C
inactive: [8]
active: [1] 26.8 µM | [2] 21.8 µM | [3] 33.1 µM | [5] 21.9 µM | [6] 31.6 µM | [7] 33.9 µM | [9] 15 µM | [10] 29.1 µM

OCCO
inactive: all assays above

OC12N=C(c3ccccc3)SC1Cc1cc(Cl)ccc12 (configuration not stated)
active: [1] 20 µM
inactive: all other assays above

O=C1O[C@H]([C@@H](O)CO)C(O)=C1O
inactive: all assays above

CC1(C)NC(=O)N(c2ccc([N+](=O)[O-])c(C(F)(F)F)c2)C1=O
inactive: all assays above

CCCCCCCCN(C)CCCCCCCC
inactive: all assays above

CCOC(=O)O[C@H](C)OC(=O)c1ccc2c(c1)cc(C(=O)NC1CCN(C(C)C)CC1)n2Cc1cc(-c2ccc(Cl)s2)on1
active: [1] 5.44 µM | [2] 11.5 µM | [3] 14.4 µM | [4] 11.8 µM | [5] 12.1 µM | [6] 9.63 µM | [7] 9.89 µM | [8] 9.24 µM | [9] 9.95 µM | [10] 8.81 µM

CCN(Cc1cccnc1)C(=O)c1cccc(Cl)c1[C@]1(C)C(=O)N(Cc2ccc(OC)cc2OC)c2ccc(Cl)cc21
active: [2] 12.1 µM | [5] 3.79 µM | [6] 5.67 µM | [7] 6.94 µM | [8] 12.3 µM
inactive: [1] | [3] | [4] | [9] | [10]

CCCCCCCCCC(=O)O
inactive: all assays above

c1ccc2ccccc2c1
inactive: all assays above

CN(C)C(=O)C1(N2CCCCC2)CCN(CC[C@@]2(c3ccc(Cl)c(Cl)c3)CN(C(=O)c3ccccc3)CCO2)CC1
active: [1] 30.8 µM | [2] 16.4 µM | [3] 31.2 µM | [4] 32.3 µM | [5] 24.4 µM | [6] 17.7 µM | [7] 12 µM | [8] 31.2 µM | [9] 17.3 µM | [10] 32.4 µM

CN(C)c1ccc(C(=C2C=CC(=[N+](C)C)C=C2)c2ccc(N(C)C)cc2)cc1
active: [1] 5.55 µM | [2] 5.52 µM | [3] 6.32 µM | [4] 0.73 µM | [5] 0.228 µM | [6] 1.97 µM | [7] 5.52 µM | [8] 6.61 µM | [10] 5.56 µM

Oc1ccccc1
inactive: all assays above

O=C=NCCCCCCN=C=O
inactive: all assays above

CC1=CC(=O)/C(=C(/C)O)C(=O)O1
inactive: all assays above

CCCCCCCCCCCO
active: [1] 20 µM
inactive: all other assays above

Cc1cc(F)ccc1-c1cc(N2CC[C@@H](O)[C@H]2CO)ncc1N(C)C(=O)C(C)(C)c1cc(C(F)(F)F)cc(C(F)(F)F)c1
active: [1] 11.2 µM | [2] 13.3 µM | [3] 13.9 µM | [4] 11.5 µM | [5] 13 µM | [6] 14.8 µM | [7] 14 µM | [8] 16.3 µM | [9] 9.81 µM | [10] 27.8 µM

CCCCCCCCOC(=O)c1cc(O)c(O)c(O)c1
active: [1] 6.26 µM | [2] 29.8 µM | [3] 34 µM | [4] 27.2 µM | [5] 32.8 µM | [6] 37.7 µM | [7] 36.5 µM | [8] 3.97 µM | [9] 24.9 µM | [10] 31.7 µM

CC(=O)N1CCN(c2ccc(OC[C@H]3CO[C@](Cn4ccnc4)(c4ccc(Cl)cc4Cl)O3)cc2)CC1
active: [1] 33.6 µM | [2] 29.4 µM
inactive: all other assays above

O=C1c2ccccc2C(=O)N1CCc1noc(-c2ccc(CN3CCCCCC3)s2)n1
inactive: all assays above

Clc1cc(Cl)c2c(c1)N=C1CCCCCN1C2
inactive: all assays above

COc1cccc([C@H](O)C2CCN(CCc3ccc(F)cc3)CC2)c1OC
active: [1] 12.9 µM
inactive: all other assays above

Cc1occc1C(=O)Nc1ccc(C(=O)N2CCC(F)(F)/C(=C\C(=O)N3CCC(N4CCCCC4)CC3)c3ccccc32)cc1
active: [1] 9.44 µM
not listed: [4]
inactive: all other assays above

CC(C)(c1cc(Br)c(O)c(Br)c1)c1cc(Br)c(O)c(Br)c1
inactive: [8] | [10]
active: [1] 29.6 µM | [2] 6.45 µM | [3] 9.16 µM | [4] 5.15 µM | [5] 4.89 µM | [6] 9.34 µM | [7] 9.25 µM | [9] 3.37 µM

CO[C@H]1/C=C/O[C@@]2(C)Oc3c(C)c(O)c4c(O)c(c(/C=N/N5CCN(C)CC5)c(O)c4c3C2=O)NC(=O)/C(C)=C\C=C\[C@H](C)[C@H](O)[C@@H](C)[C@@H](O)[C@@H](C)[C@H](OC(C)=O)[C@@H]1C
inactive: all assays above

CN1C(=O)CC[C@H]1c1cccnc1
inactive: all assays above

Cc1cn([C@H]2C[C@H](N=[N+]=[N-])[C@@H](CO)O2)c(=O)[nH]c1=O
inactive: all assays above
